Source: PubChem (Sanford-Burnham Center for Chemical Genomics)
Only some compounds are listed: those with a hit (about 28% of all), similar ones and a draw of the others.
CD11b adhes enh = enhancers of human CD11b/CD18 binding to fibrinogen | K562 CD11b/CD18 adhesion to fibrinogen, ATPlite luminescence | 0.07% of 93,000 active | activation, % at 10 µM | AID 1499;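 active means 10 µM primary screen giving 50% or more activity, confirmed by 40% or more on retest at that dose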
CYP2C19 inh = inhibitors of human CYP2C19; CYP2C19 Supersomes, luciferin-H EGE luminescence, 30 min; P33261; 21% of 96,000 active; inhibition, % at 5 µM;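 active means CYP2C19 inhibition above a set limit at 5 µM in the primary screen, cut at about 50% in these data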
Target sequence (P33261 whole entry, looked up): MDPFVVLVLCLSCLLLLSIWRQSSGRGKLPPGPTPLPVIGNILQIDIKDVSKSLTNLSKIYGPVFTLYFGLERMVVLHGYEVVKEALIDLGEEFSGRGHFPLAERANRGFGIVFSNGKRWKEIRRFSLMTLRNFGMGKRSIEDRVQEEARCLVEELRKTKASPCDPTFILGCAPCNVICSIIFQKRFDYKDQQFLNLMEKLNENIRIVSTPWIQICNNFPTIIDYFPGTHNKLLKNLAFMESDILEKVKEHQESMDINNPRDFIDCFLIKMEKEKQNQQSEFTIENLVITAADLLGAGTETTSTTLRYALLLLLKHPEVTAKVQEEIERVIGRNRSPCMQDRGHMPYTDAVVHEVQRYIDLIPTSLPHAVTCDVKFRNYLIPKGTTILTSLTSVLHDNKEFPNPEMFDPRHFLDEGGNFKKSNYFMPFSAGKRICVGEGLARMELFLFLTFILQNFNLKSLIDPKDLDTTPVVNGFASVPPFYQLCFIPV
CYP2C19 act = activators of human cytochrome P450 2C19; P33261; recombinant CYP2C19, luciferin-H EGE luminescence; stronger effect = higher value; 0 = fully inhibited enzyme, 1 = untreated enzyme; activation factor at 5 µM; 96,000 tested, under 10 active; AID 1025;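 active means activation factor of at least 2 at 5 µM in the primary screen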
CYP2C9 inh = human CYP2C9 inhibition; AID 777; inhibition, % at 5 µM; 20% of 96,000 active; CYP2C9 Supersomes, luciferin-H conversion, luminescence;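 active means blocking of liver enzyme CYP2C9 beyond about 50% at 5 µM, limit read from the data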
CYP2C9 activ = CYP2C9 (human) activation. recombinant CYP2C9, luciferin-H conversion, luminescence; stronger effect = higher value; factor 1 = untreated enzyme, 0 = blocked. activation factor at 5 µM. 1.4% of 96,000 active. AID 1024;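 active means activation factor of 2 or more for CYP2C9 at a 5 µM dose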
Mac1 fbg inh = blocks human CD11b/CD18 adhesion to fibrinogen; P05107+P11215; K562 CD11b/CD18 adhesion to fibrinogen, ATPlite luminescence; Mn2+ added to activate the integrin; inhibition, % at 10 µM; 0.54% of 93,000 active; AID 1497;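 active means primary inhibition of 50% or more at 10 µM, then 40% or more on retest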
Of the large screens only hits and unclear results are named; the others gave an inactive call.

CC(C)(C)c1ccc(C2(C)NC(=O)N(CC(=O)Nc3ccc4c(c3)OCO4)C2=O)cc1 (stereo not drawn)	none
Brc1cc2c(cc1Cn1c(-c3cncs3)nc3ccccc31)OCO2	none
COc1ccc(OCC(=O)Nc2ccc(S(=O)(=O)N3CCCCCC3)cc2)cc1	CYP2C9 inh 86.4
C[C@@]12CC(=O)NC1N(C(=O)c1cccc(C(F)(F)F)c1)C(c1ccccc1O)C2 (stereo partly drawn)	CYP2C19 inh 55.6, CYP2C9 inh 69.1
CCC(=O)Nc1ccc(Nc2nc(C)c([N+](=O)[O-])c(Nc3ccc(NC(=O)CC)cc3)n2)cc1	none (no result: CYP2C19 inh, CYP2C19 act, CYP2C9 inh, CYP2C9 activ)
Cc1ccc(C)c(N(CC(=O)NCc2ccc3c(c2)OCO3)C(=O)CCC(=O)Nc2ccccn2)c1	CYP2C19 inh 63.1, CYP2C9 inh 50.4
COc1ccc2c(c1)c(C(C)=O)c(C)n2-c1ccccc1	CYP2C19 inh 97.0, CYP2C9 inh 88.5
COc1ccc(Br)cc1S(=O)(=O)n1ccnc1C	CYP2C19 inh 99.1, CYP2C9 activ 2.4
Cc1cc(/C=N/n2cnnc2)c(C)n1-c1ccc(OCc2ccc(Cl)cc2)cc1	none
N#CCSc1nc2c(sc(=S)n2Cc2ccco2)c(=O)n1-c1ccc(F)cc1	CYP2C19 inh 64, CYP2C9 inh 71 (no result: CD11b adhes enh, Mac1 fbg inh)
COC(=O)Nc1ccc(OC)c(OC)c1	none
COc1cc(C(=O)OCCNC(=O)c2ccncc2)cc(OC)c1OC	none (no result: CYP2C19 inh, CYP2C19 act, CYP2C9 inh, CYP2C9 activ)
COCCNC(=S)NC12CC3CC(CC(C3)C1)C2	none
Cc1c(CNC(=O)c2cnn3c2NC(c2ccc(Br)cc2)CC3C(F)(F)F)cnn1C (stereo not drawn)	CYP2C9 inh 67
O=c1c2c(C(F)(F)F)cc(C(F)(F)F)nc2[nH]n1-c1ccccc1	CYP2C9 inh 83.6
O=C(CCCC(=O)N(CC(=O)NC1CCCC1)Cc1ccc2c(c1)OCO2)Nc1ccccn1	CYP2C19 inh 59.8, CYP2C9 inh 59.9
Cc1ccc(NC(=O)NC(=O)CN2C(=O)NC3(CCc4ccccc43)C2=O)c(C)c1 (stereo not drawn)	none
Cc1cc(C)n(CCOc2nonc2N)n1	none
Cc1nnc(SCc2c(Cl)cccc2Cl)s1	CYP2C19 inh 59.3
O=C(Nc1ccc2c(c1)OCCO2)NC1CCCCC1	none
COc1cc2c(cc1OC)CN(CC(=O)Nc1ccc3c(c1)OC(F)(F)O3)CC2	none
Cc1cccc2cc(C(c3nnnn3CC3CCCO3)N3CCc4ccccc4C3)c(=O)[nH]c12 (stereo not drawn)	CYP2C9 inh 60
Cc1[nH]c2c(C)cccc2c1CCNC(=O)c1ccc2c(c1[N+](=O)[O-])C(=O)c1ccccc1C2=O	CYP2C19 inh 61, CYP2C9 inh 77 (no result: CD11b adhes enh, Mac1 fbg inh)
COc1cccc(OCCCOc2ccccc2C(C)C)c1	none
COc1ccccc1C(=O)N/C(=C/c1ccc(Br)cc1)C(=O)NCC(=O)O	none
Cc1ccccc1OCc1nnc(SCC(=O)Nc2ccc(N3CCOCC3)c(Cl)c2)n1C	CYP2C19 inh 57.5
Cn1c(=O)[nH]c(=O)c2[nH]c(N(Cc3ccccc3)Cc3ccccc3)nc21	CYP2C9 inh 56
CC1(C)CC(O)C(C)(C)N1O (stereo not drawn)	none (no result: CD11b adhes enh, Mac1 fbg inh)
Oc1ccc(-c2nc3ccccn3c2NCc2ccco2)cc1	CYP2C9 inh 77
O=C(NCS(=O)(=O)c1ccccc1)c1ccccc1	CYP2C19 inh 70
COCCN(Cc1cc2cc(C)cc(C)c2nc1Cl)C(=O)Nc1ccccc1	CYP2C9 inh 67.2
CCOc1ccc(S(=O)(=O)N2CCC(C(N)=O)CC2)c2ccccc12	CYP2C9 inh 58.6
Cc1ccc(NC2=NCCCCC2)cc1	none
CCN(CCCNC(=O)CCNC(=O)Cn1cnc2ccccc2c1=O)c1ccccc1	none
O=c1[nH]cnc2cc(Cl)ccc12	none
COc1cc(C=O)ccc1OCCOCCOc1cc(C)ccc1Cl	CYP2C9 inh 51.8
CC(=O)NC(CC(=O)Nc1ccc(S(=O)(=O)N2CCCCC2)cc1)c1ccccc1 (stereo not drawn)	CYP2C19 inh 69, CYP2C9 inh 74
Fc1cccc(F)c1CSc1nc2ccccc2[nH]1	CYP2C19 inh 54
COCc1cc(C)nc(SCC(=O)N2CCC(C)CC2)c1C#N	none
Cn1c(Cn2cnc3ccccc32)nnc1SCC(=O)CC(=O)Nc1ccccc1	CYP2C9 inh 70
O=C(NCCN1CCOCC1)N1c2ccccc2Sc2ccccc21	none (no result: CD11b adhes enh, Mac1 fbg inh)
CCCC(=O)Nc1c(C(=O)OCC)[nH]c2ccccc12	none
O=C(CN1C(=O)CCSc2ccccc21)Nc1ccc(F)cc1	CYP2C19 inh 94.6, CYP2C9 inh 80.3
C=CCn1c(SCC(=O)Nc2ncc(Cc3cc(C(F)(F)F)ccc3Cl)s2)nnc1-c1ccncc1	none
O=C(CSc1nnc(CNc2cccc(Cl)c2)o1)OC1CCCCC1	none (no result: CD11b adhes enh, Mac1 fbg inh)
CCOC(=O)N1CCN(S(=O)(=O)c2ccc3c(c2)OCC(=O)N3)CC1	none
N#Cc1cc2c(nc1SCc1nc3ccccc3[nH]1)CCC2	none
Cc1ccc(NC(=O)COC(=O)c2ccc(OCc3c(C)noc3C)cc2)cc1S(=O)(=O)N1CCOCC1	none (no result: CYP2C19 inh, CYP2C19 act, CYP2C9 inh, CYP2C9 activ)
CC(C)(C)OC(=O)NCCc1nnc(SCC(=O)Nc2cccc(Cl)c2)o1	none
Fc1ccc(CSc2nc3ncc(Br)cc3[nH]2)cc1	CYP2C19 inh 55
Cc1cc(C(=O)Nc2sc3c(c2C#N)CCC(C)C3)no1 (stereo not drawn)	CYP2C9 inh 76
COc1ccccc1C1C2C(=O)N(c3ccccc3)C(=O)C2ON1c1ccccc1 (stereo not drawn)	CYP2C19 inh 76.8, CYP2C9 inh 86.1
CC1=C(C(=O)Nc2ccccc2)C(c2ccc(C)o2)n2ncnc2N1 (stereo not drawn)	none
Cc1ccc(-c2noc(-c3ccccc3C(=O)N3CCCC3)n2)cc1	none
COc1ccc(OCC(=O)N2CCN(c3cccc(Cl)c3)CC2)cc1	none
CCOc1ccccc1NC(=O)N1CCC(NC(=O)c2ccccc2C)CC1	CYP2C9 activ 2.3
Cc1cccc(N(C(=O)c2ccc(Cl)cc2)C2CS(=O)(=O)CC2OC(=O)c2ccc(Cl)cc2)c1 (stereo not drawn)	none
CC(=O)SC(C)CC(=O)NCc1ccccc1 (stereo not drawn)	none
